# According to publication PMC11062922 (Nature Chemical Biology, 2023):
# Where two headings read alike, the source gives them in different places.
# Test system: PKN1
# Details: read-out: apparent Kd, n = 1
substance,measurement,setting,value
Lestaurtinib,potency estimated from few doses,"compound concentrations:100 nM and 1000 nM (sheet 'Lestaurtinib' of Supplementary Table 1),run:Lestaurtinib_02364_R2,Plate:MR002",487 nM
same,potency estimated from few doses,"compound concentrations:100 nM and 1000 nM (sheet 'Lestaurtinib' of Supplementary Table 1),run:Lestaurtinib_02364_R3,Plate:MR002",408 nM
same,potency estimated from few doses,"compound concentrations:100 nM and 1000 nM (sheet 'Lestaurtinib' of Supplementary Table 1),run:Lestaurtinib_02367_R1,Plate:MR003",440 nM
same,potency estimated from few doses,"compound concentrations:100 nM and 1000 nM (sheet 'Lestaurtinib' of Supplementary Table 1),run:Lestaurtinib_02367_R2,Plate:MR003",488 nM
same,potency estimated from few doses,"compound concentrations:100 nM and 1000 nM (sheet 'Lestaurtinib' of Supplementary Table 1),run:Lestaurtinib_02381_R1,Plate:MR004",350 nM
same,potency estimated from few doses,"compound concentrations:100 nM and 1000 nM (sheet 'Lestaurtinib' of Supplementary Table 1),run:Lestaurtinib_02381_R2,Plate:MR004",390 nM
same,potency estimated from few doses,"compound concentrations:100 nM and 1000 nM (sheet 'Lestaurtinib' of Supplementary Table 1),run:Lestaurtinib_02381_R3,Plate:MR004",242 nM
same,potency estimated from few doses,"compound concentrations:100 nM and 1000 nM (sheet 'Lestaurtinib' of Supplementary Table 1),run:Lestaurtinib_02407_R1,Plate:MR005",519 nM
same,potency estimated from few doses,"compound concentrations:100 nM and 1000 nM (sheet 'Lestaurtinib' of Supplementary Table 1),run:Lestaurtinib_02422_R1,Plate:MR006",327 nM
same,potency estimated from few doses,"compound concentrations:100 nM and 1000 nM (sheet 'Lestaurtinib' of Supplementary Table 1),run:Lestaurtinib_02422_R2,Plate:MR006",52.5 nM
same,potency estimated from few doses,"compound concentrations:100 nM and 1000 nM (sheet 'Lestaurtinib' of Supplementary Table 1),run:Lestaurtinib_02437_R1,Plate:MR007",578 nM
same,potency estimated from few doses,"compound concentrations:100 nM and 1000 nM (sheet 'Lestaurtinib' of Supplementary Table 1),run:Lestaurtinib_02437_R2,Plate:MR007",490 nM
same,potency estimated from few doses,"compound concentrations:100 nM and 1000 nM (sheet 'Lestaurtinib' of Supplementary Table 1),run:Lestaurtinib_02438_R1,Plate:MR008",516 nM
same,potency estimated from few doses,"compound concentrations:100 nM and 1000 nM (sheet 'Lestaurtinib' of Supplementary Table 1),run:Lestaurtinib_02438_R2,Plate:MR008",520 nM
same,potency estimated from few doses,"compound concentrations:100 nM and 1000 nM (sheet 'Lestaurtinib' of Supplementary Table 1),run:Lestaurtinib_02438_R3,Plate:MR008",483 nM
same,potency estimated from few doses,"compound concentrations:100 nM and 1000 nM (sheet 'Lestaurtinib' of Supplementary Table 1),run:Lestaurtinib_02443_R1,Plate:MR009",429 nM
same,potency estimated from few doses,"compound concentrations:100 nM and 1000 nM (sheet 'Lestaurtinib' of Supplementary Table 1),run:Lestaurtinib_02443_R2,Plate:MR009",415 nM
same,potency estimated from few doses,"compound concentrations:100 nM and 1000 nM (sheet 'Lestaurtinib' of Supplementary Table 1),run:Lestaurtinib_02443_R3,Plate:MR009",397 nM
same,potency estimated from few doses,"compound concentrations:100 nM and 1000 nM (sheet 'Lestaurtinib' of Supplementary Table 1),run:Lestaurtinib_02473_R1,Plate:MR010",430 nM
same,potency estimated from few doses,"compound concentrations:100 nM and 1000 nM (sheet 'Lestaurtinib' of Supplementary Table 1),run:Lestaurtinib_02473_R2,Plate:MR010",385 nM
same,potency estimated from few doses,"compound concentrations:100 nM and 1000 nM (sheet 'Lestaurtinib' of Supplementary Table 1),run:Lestaurtinib_02482_R1,Plate:MR011",508 nM
same,potency estimated from few doses,"compound concentrations:100 nM and 1000 nM (sheet 'Lestaurtinib' of Supplementary Table 1),run:Lestaurtinib_02482_R2,Plate:MR011",460 nM
same,potency estimated from few doses,"compound concentrations:100 nM and 1000 nM (sheet 'Lestaurtinib' of Supplementary Table 1),run:Lestaurtinib_02482_R3,Plate:MR011",432 nM
same,potency estimated from few doses,"compound concentrations:100 nM and 1000 nM (sheet 'Lestaurtinib' of Supplementary Table 1),run:Lestaurtinib_02487_R3,Plate:MR012",500 nM
same,potency estimated from few doses,"compound concentrations:100 nM and 1000 nM (sheet 'Lestaurtinib' of Supplementary Table 1),run:Lestaurtinib_02496_R1,Plate:MR013",473 nM
same,potency estimated from few doses,"compound concentrations:100 nM and 1000 nM (sheet 'Lestaurtinib' of Supplementary Table 1),run:Lestaurtinib_02496_R2,Plate:MR013",455 nM
same,potency estimated from few doses,"compound concentrations:100 nM and 1000 nM (sheet 'Lestaurtinib' of Supplementary Table 1),run:Lestaurtinib_02496_R3,Plate:MR013",459 nM
same,potency estimated from few doses,"compound concentrations:100 nM and 1000 nM (sheet 'Lestaurtinib' of Supplementary Table 1),run:Lestaurtinib_02566_R1,Plate:MR014",512 nM
same,potency estimated from few doses,"compound concentrations:100 nM and 1000 nM (sheet 'Lestaurtinib' of Supplementary Table 1),run:Lestaurtinib_02566_R3,Plate:MR014",539 nM
same,potency estimated from few doses,"compound concentrations:100 nM and 1000 nM (sheet 'Lestaurtinib' of Supplementary Table 1),run:Lestaurtinib_02572_R1,Plate:MR015",628 nM
same,potency estimated from few doses,"compound concentrations:100 nM and 1000 nM (sheet 'Lestaurtinib' of Supplementary Table 1),run:Lestaurtinib_02572_R2,Plate:MR015",517 nM
same,potency estimated from few doses,"compound concentrations:100 nM and 1000 nM (sheet 'Lestaurtinib' of Supplementary Table 1),run:Lestaurtinib_02572_R3,Plate:MR015",559 nM
same,potency estimated from few doses,"compound concentrations:100 nM and 1000 nM (sheet 'Lestaurtinib' of Supplementary Table 1),run:Lestaurtinib_02577_R2,Plate:MR016",613 nM
same,potency estimated from few doses,"compound concentrations:100 nM and 1000 nM (sheet 'Lestaurtinib' of Supplementary Table 1),run:Lestaurtinib_02577_R3,Plate:MR016",470 nM
same,potency estimated from few doses,"compound concentrations:100 nM and 1000 nM (sheet 'Lestaurtinib' of Supplementary Table 1),run:Lestaurtinib_02584_R1,Plate:MR017",493 nM
same,potency estimated from few doses,"compound concentrations:100 nM and 1000 nM (sheet 'Lestaurtinib' of Supplementary Table 1),run:Lestaurtinib_02584_R2,Plate:MR017",437 nM
same,potency estimated from few doses,"compound concentrations:100 nM and 1000 nM (sheet 'Lestaurtinib' of Supplementary Table 1),run:Lestaurtinib_02584_R3,Plate:MR017",508 nM
same,potency estimated from few doses,"compound concentrations:100 nM and 1000 nM (sheet 'Lestaurtinib' of Supplementary Table 1),run:Lestaurtinib_02601_R1,Plate:MR018",580 nM
same,potency estimated from few doses,"compound concentrations:100 nM and 1000 nM (sheet 'Lestaurtinib' of Supplementary Table 1),run:Lestaurtinib_02601_R2,Plate:MR018",523 nM
same,potency estimated from few doses,"compound concentrations:100 nM and 1000 nM (sheet 'Lestaurtinib' of Supplementary Table 1),run:Lestaurtinib_02601_R3,Plate:MR018",615 nM
same,potency estimated from few doses,"compound concentrations:100 nM and 1000 nM (sheet 'Lestaurtinib' of Supplementary Table 1),run:Lestaurtinib_02606_R3,Plate:MR019",534 nM
same,potency estimated from few doses,"compound concentrations:100 nM and 1000 nM (sheet 'Lestaurtinib' of Supplementary Table 1),run:Lestaurtinib_02624_R1,Plate:MR020",496 nM
